Screening data: PubChem, several laboratories
tim23-1 inh = inhibits growth of tim23-1 mutant yeast; S. cerevisiae tim23-1 growth, BacTiter-Glo luminescence, 24 h; inhibition, % at 20 µM; 1.3% of 330,000 active; AID 463212;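 active = growth inhibition of the mutant yeast at or above 50%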;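 also: temperature-sensitive mutant grown at 25 °C; plate controls were DMSO-treated mutant yeast for no effect and medium wells lacking yeast for full effect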
tim10-1 inh = growth inhibitors of tim10-1 mutant yeast; AID 463190; 2.2% of 330,000 active; inhibition, % at 20 µM; S. cerevisiae tim10-1 ts strain growth, BacTiter-Glo, 24 h;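 active = inhibition of at least 40%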;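 also: mutant grown at 25 °C; 0% = DMSO wells with yeast and 100% = wells holding no yeast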
NALP1 inh = blocks the NALP1 inflammasome reconstituted in yeast | S. cerevisiae NALP1/ASC/caspase-1 growth, X-gal OD620, 72 h | inhibition, % at 10 µM | 0.61% of 280,000 active | AID 2071; in the data active = inhibition mostly above about 24%, no sharp cut-off; inactive = mostly below about 32%
NLRP3 yeast inh = inhibitors of NALP3 inflammasome in yeast | Yeast reconstituted NLRP3/ASC/caspase-1, beta-gal luminescence, 24 h | inhibition, % at 10 µM | 0.39% of 330,000 active | AID 2825;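 active = inhibition of 50% or more; inactive = inhibition below 50%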;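 also: plate controls were induced DMSO wells for no effect and uninduced yeast grown without galactose for full effect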
TIM10 inh = inhibits growth of TIM10 yeast strain. 1.4% of 330,000 active. inhibition, % at 10 µM. S. cerevisiae TIM10 strain growth, BacTiter-Glo luminescence, 24 h. AID 463195;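 active = inhibition of 40% or more at the single tested concentration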;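 also: wild-type TIM10 isogenic control strain grown at permissive 25 °C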
PfHsp90 set2 = inhibits growth of yeast expressing Plasmodium falciparum Hsp90; inhibition, % at 9.4 µM; 0.32% of 310,000 active; AID 504621; S. cerevisiae expressing PfHsp90, BacTiter-Glo ATP, 48 h; yeast lacking PDR1 and PDR3 efflux regulators;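 active = every replicate shows inhibition above about 80%, whatever the replicate mean, limit read from the data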;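 also: 0% = DMSO neutral controls and 100% = 20 µM radicicol positive controls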
tim10-1 confirm = confirmation of tim10-1 mutant yeast growth inhibitors; 56% of 7,400 active; shares compounds with tim10-1 inh; inhibition, % at 20 µM; S. cerevisiae tim10-1 ts strain growth, BacTiter-Glo, 24 h;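 active = inhibition of yeast growth at or above a set limit in either of two repeat tests at 20 µM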;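 also: tim10-1 mutant grown at permissive 25 °C to find synthetic lethal compounds; 0% = DMSO yeast wells and 100% = medium wells without yeast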
* hit, by the source's call; x = not tested or not shown. In the library only some 4.2% were active in any assay of this set; here they are far more common.

SMILES | tim23-1 inh | tim10-1 inh | NALP1 inh | NLRP3 yeast inh | TIM10 inh | PfHsp90 set2 | tim10-1 confirm
CC1(C)CC2CC(C)(CN2S(=O)(=O)c2cccc(N)c2)C1 (centres undefined) | 27 | 48* | 7 | 2 | 35 | 22 | 39*
Cc1nc(NS(=O)(=O)c2cccs2)c2c3c(sc2n1)CCC3 | 43 | 44* | 12 | 8 | 26 | x | 29*
O=C(O)c1cc(N=Nc2c(O)ccc3ccccc23)cc(C(=O)O)c1 | x | x | -1 | x | x | 11 | x
O=S(=O)(c1cccs1)N1CCN(c2ccccc2Cl)CC1 | 38 | 22 | 22 | 37 | 22 | -11 | x
O=C(Nc1nc(-c2ccco2)c(-c2ccco2)s1)c1ccc(F)cc1F | 25 | 40* | x | 5 | 16 | 12 | 43*
O=C(CN1C(=O)c2ccccc2C1=O)Nc1ccccc1N1CCOCC1 | 7 | -5 | 5 | -5 | -3 | -1 | x
COC(/C(=N/O)c1ccc(Cl)cc1)c1ccccc1 (centres undefined) | 47 | 47* | 4 | -20 | 26 | -28 | 31*
Cc1ccc(N/C(=N/S(=O)(=O)c2cccs2)c2ccccc2)c(C)c1 | 15 | 46* | -1 | -14 | 21 | -77 | 18
Cc1cc(=O)[nH]c(N=N/C(=N/Nc2ccc(O)cc2)c2ccccc2)n1 | 42 | 50* | 12 | 31 | 13 | 13 | 38*
Clc1ccc(-c2nc3cnccn3c2NC2CCCC2)cc1 | 30 | 50* | -5 | 13 | 23 | -56 | 23
CCOc1ccccc1N/C(=C(/C(Cl)=C(Cl)Cl)[N+](=O)[O-])n1cncn1 | 19 | 15 | 4 | 5 | 17 | 3 | x
O=C(Nc1ccc(Cl)c(Cl)c1)Oc1ccc(NC(=O)c2ccco2)cc1 | 29 | 44* | 100* | 2 | 19 | 37 | 26
Cc1ccc(C)c(NC(=O)CCN2CCN(c3ccccc3F)CC2)c1 | 10 | 10 | 6 | 23 | -1 | 36 | x
CSc1nc2ccc(S(=O)(=O)N3CCOCC3)cc2s1 | 4 | 1 | 12 | 48 | 3 | -44 | x
O=Cc1cnc(N2CCN(Cc3ccccc3)CC2)s1 | 11 | 5 | 8 | 7 | -4 | -26 | x
COc1ccc(C(=O)Nc2ccccc2N2CCOCC2)cc1Br | 16 | 40* | x | 27 | -9 | 21 | 12
Cc1cc(C)cc(NS(=O)(=O)c2ccc(NC(=O)C3CCCCC3C(=O)O)cc2)c1 (centres undefined) | 18 | 0 | 47 | 4 | 19 | -12 | x
O=C(Nc1cccc(Cl)c1)N1N=CCC1c1ccccc1 (centres undefined) | 39 | 48* | x | 15 | 26 | x | 47*
Cc1noc(C)c1CC(=O)N1CCCC(C(=O)c2ccc(C(C)(C)C)cc2)C1 (centres undefined) | 16 | 41* | -6 | 13 | 30 | 16 | 22
O=S(=O)(c1ccc2nc(-c3ccccc3)[nH]c2c1)N1CCN(c2cccc(Cl)c2)CC1 | 15 | 15 | 38 | 29 | 23 | 0 | x
Cn1c(=O)c2c([nH]c(=O)n2C)n(Cc2ccccc2)c1=O | -4 | -16 | x | 4 | -7 | x | x
CN(C)/N=C/C=C1\CCC/C(=C\c2ccc(F)c(F)c2)C1=O | 46 | 46* | -11 | 10 | 30 | 23 | 48*
CC(C)N=C(NS(=O)(=O)c1ccccc1)C(Cl)(Cl)Cl | 27 | 24 | 43 | 24 | 28 | -39 | x
CC(C)(C)CC(=O)NCCc1csc(-c2ccccc2)n1 | 23 | 8 | x | 12 | 2 | 5 | x
CC1Cc2ccccc2N1C(=S)NC(=O)c1ccco1 (centres undefined) | 13 | 40* | -1 | -5 | 34 | 3 | 36*
